Measured values from the supplement of paper PMC9262897, “Low-cost anti-mycobacterial drug discovery using engineered E. coli” (Nature Communications, 2022).
Counter-ions that a name gives are not always drawn. ± gives the standard deviation of the averaged measurements.

Legend:
Assay in all cases: growth (OD600 after 10 h); higher = more growth (less inhibition)
[1] = tested on: E. coli TESEC Alr+ wild-type control; conditions: compound 0.1 mM; raw OD600 reference: median of DMSO wells 0.241, cell-free background 0.041
Method: (§1)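 TESEC Mtb Alr E. coli, or the Alr+ wild-type control, in 384-well plates with Prestwick library compounds at 0.1 mM and 1% DMSO, across arabinose induction levels of 1E3 to 1E7 nM. Growth is read as OD600 after 10 h at 37 °C in triplicate biological replicates.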

E. coli TESEC Mtb Alr [2] = conditions: compound 0.1 mM
Method: as §1

E. coli TESEC Mtb Asd = conditions: compound 0.1 mM
Method: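 TESEC E. coli strains in which the native enzyme is deleted and replaced by arabinose-inducible Mtb Asd, DapB, CysH or TrpD, each grown in its selective medium. Strains were screened against the Prestwick library at 0.1 mM and 1% DMSO in 384-well format at low and high arabinose induction. Growth is read as OD600 after 10 h in triplicate.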

[3] = tested on: E. coli TESEC Alr+ wild-type control; conditions: compound 0.1 mM; raw OD600 reference: median of DMSO wells 0.49, cell-free background 0.052
Method: (§2)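 TESEC Mtb Alr E. coli (ΔaraC ΔtolC ΔentC Δalr ΔdadX, arabinose-inducible Mtb Alr) or the Alr+ wild-type control strain, grown in defined M9-fructose medium without D-alanine in 96-well plates with Prestwick library compounds at 0.1 mM and 1% DMSO. Low Alr induction is 0.1 µM arabinose and high induction is 10 mM arabinose.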

E. coli TESEC Mtb Alr [4] = conditions: compound 0.1 mM; remark: listed apart in the source
Method: as §2

[5] = arabinose 1000 nM, raw OD600 reference: median of DMSO wells 0.294, cell-free background 0.041
[6] = arabinose 10000 nM, raw OD600 reference: median of DMSO wells 0.264, cell-free background 0.041
[7] = arabinose 100000 nM, raw OD600 reference: median of DMSO wells 0.201, cell-free background 0.041
[8] = arabinose 1000000 nM, raw OD600 reference: median of DMSO wells 0.193, cell-free background 0.041
[9] = arabinose 10000000 nM, raw OD600 reference: median of DMSO wells 0.146, cell-free background 0.041
[10] = arabinose induction (level): High, raw OD600 reference: median of DMSO wells 0.331, cell-free background 0.041
[11] = arabinose induction (level): Low, raw OD600 reference: median of DMSO wells 0.417, cell-free background 0.041
[12] = arabinose 100 nM, raw OD600 reference: median of DMSO wells 0.413, cell-free background 0.052
[13] = arabinose 10000000 nM, raw OD600 reference: median of DMSO wells […], cell-free background 0.052

Compound | growth [1] | growth (E. coli TESEC Mtb Alr [2]; [5]) | growth (E. coli TESEC Mtb Alr [2]; [6]) | growth (E. coli TESEC Mtb Alr [2]; [7]) | growth (E. coli TESEC Mtb Alr [2]; [8]) | growth (E. coli TESEC Mtb Alr [2]; [9]) | growth (E. coli TESEC Mtb Asd; [10]) | growth (E. coli TESEC Mtb Asd; [11]) | growth [3] | growth (E. coli TESEC Mtb Alr [4]; [12]) | growth (E. coli TESEC Mtb Alr [4]; [13])
CC(C)(C)NC[C@H](O)COc1ccccc1C1CCCC1 [Penbutolol sulfate] | 0.211 ± 0.0068 | 0.225 ± 0.0034 | 0.321 ± 0.0081 | 0.162 ± 0.011 | 0.128 ± 0.0083 | 0.142 ± 0.013 | 0.205 ± 0.028 | 0.295 ± 0.038 | 0.429 ± 0.019 | 0.412 ± 0.0049 | 0.261 ± 0.047
CC(=O)Oc1ccc(C(c2ccc(OC(C)=O)cc2)c2ccccn2)cc1 [Bisacodyl] | 0.202 ± 0.0032 | 0.245 ± 0.018 | 0.289 ± 0.016 | 0.219 ± 0.031 | 0.201 ± 0.0038 | 0.168 ± 0.0065 | 0.354 ± 0.011 | 0.24 ± 0.028 | 0.5 ± 0.016 | 0.39 ± 0.0062 | 0.39 ± 0.0069
CC[C@H](C)[C@H]1O[C@]2(CC[C@@H]1C)C[C@@H]1C[C@@H](CC=C(C)C(O[C@H]3C[C@H](OC)[C@@H](O[C@H]4C[C@H](OC)[C@@H](O)[C@H](C)O4)[C@H](C)O3)[C@@H](C)C=CC=C3CO[C@@H]4[C@H](O)C(C)=C[C@@H](C(=O)O1)[C@]34O)O2 (stereo partly drawn) [Ivermectin] | 0.315 ± 0.013 | 0.361 ± 0.0096 | 0.291 ± 0.0046 | 0.393 ± 0.048 | 0.209 ± 0.0085 | 0.222 ± 0.0088 | 0.343 ± 0.072 | 0.318 ± 0.13 | 0.525 ± 0.066 | 0.473 ± 0.046 | 0.409 ± 0.038
CCC(=O)O[C@]1(C(=O)CCl)[C@@H](C)C[C@H]2[C@@H]3CCC4=CC(=O)C=C[C@]4(C)[C@@]3(F)[C@@H](O)C[C@@]21C [Clobetasol propionate] | 0.148 ± 0.0028 | 0.19 ± 0.034 | 0.186 ± 0.011 | 0.161 ± 0.01 | 0.0968 ± 0.0071 | 0.156 ± 0.0017 | 0.264 ± 0.097 | 0.178 ± 0.017 | 0.326 ± 0.017 | 0.407 ± 0.015 | 0.122 ± 0.05
CCOCCn1c(N2CCCN(C)CC2)nc2ccccc21 [Emedastine] | 0.223 ± 0.007 | 0.288 ± 0.0092 | 0.25 ± 0.0071 | 0.211 ± 0.052 | 0.164 ± 0.0048 | 0.135 ± 0.004 | 0.291 ± 0.075 | 0.328 ± 0.058 | 0.514 ± 0.081 | 0.415 ± 0.012 | 0.337 ± 0.013
CC(=C(CCO)SSCC1CCCO1)N(C=O)Cc1cnc(C)nc1N (stereo in doubt) [Fursultiamine Hydrochloride] | 0.245 ± 0.0085 | 0.313 ± 0.0078 | 0.282 ± 0.0063 | 0.208 ± 0.023 | 0.22 ± 0.0094 | 0.132 ± 0.0026 | 0.215 ± 0.0087 | 0.275 ± 0.052 | 0.583 ± 0.044 | 0.399 ± 0.013 | 0.323 ± 0.019
Cc1ccccc1C(OCCN(C)C)c1ccccc1 (stereo not drawn) [Orphenadrine hydrochloride] | 0.208 ± 0.013 | 0.26 ± 0.024 | 0.266 ± 0.015 | 0.189 ± 0.0084 | 0.148 ± 0.0039 | 0.159 ± 0.0037 | 0.18 ± 0.015 | 0.383 ± 0.063 | 0.463 ± 0.043 | 0.412 ± 0.013 | 0.321 ± 0.029
COC(=O)CCc1ccc(OCC(O)CNC(C)C)cc1 (stereo not drawn) [Esmolol hydrochloride] | 0.234 ± 0.014 | 0.295 ± 0.018 | 0.2542 ± 0.00042 | 0.218 ± 0.0079 | 0.195 ± 0.0068 | 0.129 ± 0.0016 | 0.242 ± 0.013 | 0.432 ± 0.022 | 0.431 ± 0.019 | 0.405 ± 0.015 | 0.388 ± 0.021
O=C1CCc2cc(OCCCCc3nnnn3C3CCCCC3)ccc2N1 [Cilostazol] | 0.148 ± 0.028 | 0.194 ± 0.027 | 0.1826 ± 0.00091 | 0.125 ± 0.0036 | 0.0688 ± 0.0017 | 0.123 ± 0.0057 | 0.225 ± 0.051 | 0.285 ± 0.033 | 0.461 ± 0.015 | 0.411 ± 0.0062 | 0.145 ± 0.015
CN1CCN(CCCN2c3ccccc3Sc3ccc(C(F)(F)F)cc32)CC1 [Trifluoperazine dihydrochloride] | 0.0402 | 0.03983 ± 0.00032 | 0.03903 ± 0.00012 | 0.04003 ± 5.8e-05 | 0.03933 ± 5.8e-05 | 0.0403 ± 0.0001 | 0.0513 ± 0.00026 | 0.054 ± 0.0007 | 0.04767 ± 0.00035 | 0.26 ± 0.19 | 0.0509 ± 0.00026
CC(N)CCCC(C)(C)O (stereo not drawn) [Heptaminol hydrochloride] | 0.252 ± 0.0036 | 0.285 ± 0.011 | 0.26 ± 0.013 | 0.204 ± 0.04 | 0.1796 ± 0.0016 | 0.141 ± 0.0064 | 0.357 ± 0.015 | 0.442 ± 0.022 | 0.501 ± 0.054 | 0.407 ± 0.011 | 0.36 ± 0.0092
CC(=O)NC[C@H]1CN(c2ccc(N3CCOCC3)c(F)c2)C(=O)O1 [Linezolid] | 0.047 ± 0.0002 | 0.0465 ± 0.0021 | 0.0406 ± 0.00046 | 0.0473 ± 0.0018 | 0.0402 ± 0.00055 | 0.0474 ± 0.0016 | 0.072 ± 0.0052 | 0.0786 ± 0.0075 | 0.0669 ± 0.00098 | 0.135 ± 0.055 | 0.0531 ± 0.0013
CNCCC(Oc1ccc(C(F)(F)F)cc1)c1ccccc1 (stereo not drawn) [Fluoxetine hydrochloride] | 0.129 ± 0.0027 | 0.0669 ± 0.0012 | 0.133 ± 0.0068 | 0.0693 ± 0.0015 | 0.0486 ± 0.00026 | 0.05543 ± 0.00047 | 0.0984 ± 0.0045 | 0.086 ± 0.016 | 0.118 ± 0.11 | 0.411 ± 0.011 | 0.0614 ± 0.0047
Cc1ncc([N+](=O)[O-])n1CC(C)O (stereo not drawn) [Secnidazole] | 0.2401 ± 0.001 | 0.304 ± 0.012 | 0.272 ± 0.015 | 0.201 ± 0.0071 | 0.188 ± 0.0085 | 0.137 ± 0.0015 | 0.369 ± 0.026 | 0.466 ± 0.031 | 0.4475 ± 0.003 | 0.4049 ± 0.0029 | 0.327 ± 0.0064
COCCOC(=O)C1=C(C)NC(C)=C(C(=O)OC/C=C/c2ccccc2)C1c1cccc([N+](=O)[O-])c1 (stereo not drawn) [Cilnidipine] | 0.275 ± 0.0065 | 0.333 ± 0.0093 | 0.304 ± 0.028 | 0.195 ± 0.022 | 0.14 ± 0.015 | 0.164 ± 0.0066 | 0.187 ± 0.016 | 0.319 ± 0.026 | 0.518 ± 0.028 | 0.457 ± 0.0093 | 0.253 ± 0.026
CCN(CCCc1ccccc1)CCCc1ccccc1 [Alverine citrate salt] | 0.205 ± 0.011 | 0.221 ± 0.013 | 0.286 ± 0.0067 | 0.177 ± 0.0094 | 0.1472 ± 0.00053 | 0.156 ± 0.011 | 0.211 ± 0.032 | 0.4 ± 0.074 | 0.48 ± 0.026 | 0.418 ± 0.0047 | 0.328 ± 0.0065
Nc1nc(=O)c2c([nH]1)NC[C@@H](CNc1ccc(C(=O)N[C@@H](CCC(=O)O)C(=O)O)cc1)N2C=O [Folinic acid calcium salt] | 0.255 ± 0.0064 | 0.289 ± 0.0096 | 0.274 ± 0.0059 | 0.204 ± 0.033 | 0.211 ± 0.016 | 0.1379 ± 0.0013 | 0.307 ± 0.0086 | 0.391 ± 0.08 | 0.567 ± 0.12 | 0.397 ± 0.008 | 0.375 ± 0.019
CC(C)(C)CC(C)(C)c1ccc(OCOCCOCCO)c(Cc2cc(C(C)(C)CC(C)(C)C)cc(Cc3cc(C(C)(C)CC(C)(C)C)ccc3OCOCCOCCO)c2OCOCCOCCO)c1 [Tyloxapol] | 0.341 ± 0.018 | 0.323 ± 0.0088 | 0.256 ± 0.0056 | 0.455 ± 0.027 | 0.171 ± 0.0031 | 0.261 ± 0.032 | 0.475 ± 0.018 | 0.509 ± 0.0063 | 0.4593 ± 0.0043 | 0.418 ± 0.016 | 0.4093 ± 0.0033
